PMC7819943, “Rice protein-binding microarrays: a tool to detect cis-acting elements near promoter regions in rice”
Whole data set: some 39,000 sequences, median “fluorescence intensity (a.u.)” near 4,300, cut for the highest 2% near 39,000. The full list was thinned out, with the highest values kept by preference.

biological target: T1, OsSMF1 (Oryza sativa, UniProt Q6ZLB0 1-436); test: protein-binding microarray (RPBM); PBS, 2% BSA, 51.3 ng/ul salmon testes DNA, 50 uM zinc acetate, 200 nM TF, 25 C, 1 h; high values mean tight binding; conditions: protein: recombinant; tags: N-terminal polyhistidine and DsRed monomer fusion (pET32a); chain copies: 2; label: CyDye5-dUTP incorporated in the synthesized complementary strand; 3' TTTTT single-stranded linker to array surface; dsDNA, one strand shown
T1 sequence: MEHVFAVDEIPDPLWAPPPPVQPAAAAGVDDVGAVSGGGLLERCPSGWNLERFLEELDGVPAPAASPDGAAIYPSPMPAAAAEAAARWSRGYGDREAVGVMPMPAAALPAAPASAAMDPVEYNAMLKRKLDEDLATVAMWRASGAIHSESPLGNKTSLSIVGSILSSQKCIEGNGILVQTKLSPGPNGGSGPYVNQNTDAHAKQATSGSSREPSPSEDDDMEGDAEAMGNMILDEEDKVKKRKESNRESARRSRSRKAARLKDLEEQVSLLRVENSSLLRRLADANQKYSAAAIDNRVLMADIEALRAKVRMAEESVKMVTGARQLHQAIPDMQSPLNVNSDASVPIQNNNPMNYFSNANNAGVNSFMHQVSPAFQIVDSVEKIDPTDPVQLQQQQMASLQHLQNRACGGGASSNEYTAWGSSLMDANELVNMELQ
In short: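 Binding signal is defined as the fluorescence intensity of each feature in arbitrary units, read on an Axon 4000B scanner. Transcription factors with N-terminal polyhistidine and DsRed fusions came from E. coli BL21-CodonPlus and were purified on Ni–NTA. They were incubated at 200 nM for 1 h at 25 °C on a custom Agilent array that had been made double-stranded with Cy5-dUTP, with 50 µM zinc acetate present, and the array was washed.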

Sequence	binding signal
GCCGACACGTCGCGACGCCGCTTGCCACGCGCCACGCGCGCGGAGTCACCTAGTGCAG	6450 fluorescence intensity (a.u.)
TCACACCCCATCTATGTTGTCGCTCCACATAGGCTAGGCCCGGAGTCACCTAGTGCAG	3260 fluorescence intensity (a.u.)
CGCTACCGTGGCATGCCACGTCACCGGATGGAGCGGGTCGCGGAGTCACCTAGTGCAG	20100 fluorescence intensity (a.u.)
CAGGAATTGAACTATTAAGATCCATTATGTTGCTCTAAAACGGAGTCACCTAGTGCAG	3310 fluorescence intensity (a.u.)
CGGCCGCCGCGACACCCGCCGCCACGTCGCCCCGCCACGCCGGAGTCACCTAGTGCAG	9460 fluorescence intensity (a.u.)
CACGCCGCCGCCCGTCGCGAGCTCCACGTCGAGCAGCAGCCGGAGTCACCTAGTGCAG	4920 fluorescence intensity (a.u.)
TGATCAATCAAGAAGACGATCGTGCCGATATCATGGCACCCGGAGTCACCTAGTGCAG	3940 fluorescence intensity (a.u.)
GCCGCCGCCGCCGCCGCCGCTGACGAGGAGCAGAAGGTGGCGGAGTCACCTAGTGCAG	4310 fluorescence intensity (a.u.)
CAGGTGTGTCCATTGAATTGAATTGAATTGAAACTATTGACGGAGTCACCTAGTGCAG	60900 fluorescence intensity (a.u.)
GCGAGCTCCTGGAGGCGGCGAGGGCGCCGGAGTTCGCGGGCGGAGTCACCTAGTGCAG	37200 fluorescence intensity (a.u.)
AAGCGCACGCACACATATGCCACGCATTGACGCATGGCACCGGAGTCACCTAGTGCAG	5630 fluorescence intensity (a.u.)
AACGTGAACTAAACACATGTCGAAATGCAATCAAAATACCCGGAGTCACCTAGTGCAG	42000 fluorescence intensity (a.u.)
TAGTACCTTTACTTTTCAGTTTTCACCCCATGTGGCATACCGGAGTCACCTAGTGCAG	3620 fluorescence intensity (a.u.)
AGTTCTACTTGAGTTATGTAATGAATCACAATGCCTTCATCGGAGTCACCTAGTGCAG	53400 fluorescence intensity (a.u.)
GATTCGCGTCCTCCGTTTGCTTCGCTTCTTCTTCTAGAACCGGAGTCACCTAGTGCAG	3490 fluorescence intensity (a.u.)
CCGGAAAATCTATCTGTGCTTATAAATAGCCATTATCCAACGGAGTCACCTAGTGCAG	57400 fluorescence intensity (a.u.)
ATTTAATAGTCCGGGAGGCATGCTTACGGACAAGGACGAACGGAGTCACCTAGTGCAG	47100 fluorescence intensity (a.u.)
ATTGCTTTATATGGTTATTTAAGTTTATTTTGCATCCCTACGGAGTCACCTAGTGCAG	22600 fluorescence intensity (a.u.)
ATGGGGAATCTGGCACCTTTGGCTACTGGTGATTCAGTGTCGGAGTCACCTAGTGCAG	3510 fluorescence intensity (a.u.)
CTCATGATGGCTTTATCAATATCAAGATTTGATGACTCAGCGGAGTCACCTAGTGCAG	15400 fluorescence intensity (a.u.)
GGTGTGGAGGGGTTGGACCAGAGCACGACGACGGCGAGGACGGAGTCACCTAGTGCAG	45100 fluorescence intensity (a.u.)
CGGTGATCCCATACTTGGCACGTACACGTGCCCTCTTGATCGGAGTCACCTAGTGCAG	6030 fluorescence intensity (a.u.)

Sequence	binding signal
TTGCACATGCTGATTATTACATATTGCTACGTCCTTTTGCCGGAGTCACCTAGTGCAG	3230 fluorescence intensity (a.u.)
AGCCCGGCCCACCACGGGGTTTCCCTCTTCTCTAGGCCCGCGGAGTCACCTAGTGCAG	50600 fluorescence intensity (a.u.)
CACTTGGTAATTACTTCTACTATGTCATCCTTATCATAATCGGAGTCACCTAGTGCAG	3200 fluorescence intensity (a.u.)
ATGCTATATAAATGCCACGTTGTGCGAAGACCAAGTCAACCGGAGTCACCTAGTGCAG	3510 fluorescence intensity (a.u.)
CGACGCGGCGGCGAAAAGTCGGCGAACTGCGGCGAGGTGGCGGAGTCACCTAGTGCAG	30100 fluorescence intensity (a.u.)
CTTTTGGTCTCGCGCCCACTGACACGTGGGTCCCACGCTCCGGAGTCACCTAGTGCAG	6100 fluorescence intensity (a.u.)
GGAGAAACAATATTCGTCATACATTTTGAACCAGATCAAGCGGAGTCACCTAGTGCAG	31700 fluorescence intensity (a.u.)
GGTGACAATTGTCATTTGCTCAGCAACTAACATTACTAAACGGAGTCACCTAGTGCAG	18200 fluorescence intensity (a.u.)
TGTCAATAATGCATCCTGCAGCTAACATCAAATGACATGGCGGAGTCACCTAGTGCAG	3150 fluorescence intensity (a.u.)
ATGGCGCGCCGCCACGTCACCCCGACTCGCCACGTCAGCACGGAGTCACCTAGTGCAG	65500 fluorescence intensity (a.u.)
TCCCACTCGATTTGGGAGAAAATACAGGGATTAAACTCTGCGGAGTCACCTAGTGCAG	3550 fluorescence intensity (a.u.)
ACTATAATTCATGGGATTATGTGCCAGCAGTCATAATATCCGGAGTCACCTAGTGCAG	3180 fluorescence intensity (a.u.)
ATGTGTAATGACATGACTAGGCATTCCCTTCAGTTAGTCTCGGAGTCACCTAGTGCAG	9940 fluorescence intensity (a.u.)
CCAAAATTAGCTTCGGTCGGTACAAACACCAGAATTCAGCCGGAGTCACCTAGTGCAG	3220 fluorescence intensity (a.u.)
TTAAGGACGATTTTGTAATTCAGCTGACAAGACGAGGGATCGGAGTCACCTAGTGCAG	4300 fluorescence intensity (a.u.)
GAAGGAGAGGAGGAGAGGAGAGGAGAGAGGGAGGCAGCAGCGGAGTCACCTAGTGCAG	3280 fluorescence intensity (a.u.)
GATGTGACGTGATGTGATGGAAAGTTGGGAGTTGGGGAAACGGAGTCACCTAGTGCAG	6040 fluorescence intensity (a.u.)
AATTGTTTACTGATCTTTGCGTTAATGATGATTGTGCCCTCGGAGTCACCTAGTGCAG	3160 fluorescence intensity (a.u.)
GCGGCTGAATTAATCTCCATCTGGCGAGCATCCACATCCTCGGAGTCACCTAGTGCAG	52300 fluorescence intensity (a.u.)
CGTCCGTGCGAATGATTGCATCTGCGCGAGCGACGCCGTTCGGAGTCACCTAGTGCAG	3430 fluorescence intensity (a.u.)
AAGAGACCTGTTTATTAGCGTCACTGACAGTCGTTGTCACCGGAGTCACCTAGTGCAG	3660 fluorescence intensity (a.u.)
ACTGGCTTCAATTTATCTATAGCTAATCTAATAGCTAATTCGGAGTCACCTAGTGCAG	33900 fluorescence intensity (a.u.)

Sequence	binding signal
GGATCCGGGCATCTGGCTGCCCCGCCGCCACTCCGCCTAGCGGAGTCACCTAGTGCAG	3330 fluorescence intensity (a.u.)
CTAAAACTCAACATATAAACATGCCACCTCATCATCTATACGGAGTCACCTAGTGCAG	7400 fluorescence intensity (a.u.)
AGAGAGGGAAGGGAGGGAGGGAGGGAGGAGGGAGAGATCTCGGAGTCACCTAGTGCAG	6770 fluorescence intensity (a.u.)
TTGGCCACCTCCACCTCACTCGCATGAAGGCTAAGTGAGCCGGAGTCACCTAGTGCAG	4160 fluorescence intensity (a.u.)
CGCAGTTGCTTCTGCAAAAGAGATTGATGACAAGGATCACCGGAGTCACCTAGTGCAG	3530 fluorescence intensity (a.u.)
TCACATCCGAGCTGAGCTCCTGACACAGTGACACTACTGGCGGAGTCACCTAGTGCAG	4310 fluorescence intensity (a.u.)
TCTCTCTTCACGGGAGGGCAGTGTGGTTTTGGTCGGATTCCGGAGTCACCTAGTGCAG	3530 fluorescence intensity (a.u.)
AACCCTAAGACTAGAGGCGGGCTGGAGCGTGGAGGCGGGACGGAGTCACCTAGTGCAG	3240 fluorescence intensity (a.u.)
ACAGGGGCAGGGGTCATGTGGTGGAGGTAATCAATTAATCCGGAGTCACCTAGTGCAG	3660 fluorescence intensity (a.u.)
AGCAAGCAAAGCCGAAGAATTGTTACACGGCCAAAGTGGACGGAGTCACCTAGTGCAG	41200 fluorescence intensity (a.u.)
TTAGTTTTATATAAAATGTGTCACATGATAATAGTAGTACCGGAGTCACCTAGTGCAG	3870 fluorescence intensity (a.u.)
TTTCAGTAGCGTCGGCTGCTCTATCTACTTGCATTGCCTGCGGAGTCACCTAGTGCAG	41000 fluorescence intensity (a.u.)
AGTTCAAGAAAACTTTATATTCAAACAAGAAAATTGGGGCCGGAGTCACCTAGTGCAG	40900 fluorescence intensity (a.u.)
AAATGGATGATAAGTATAATTACTTAGAGCAAGTTTAATACGGAGTCACCTAGTGCAG	65500 fluorescence intensity (a.u.)
AAAACCTGACTTTGCATCATTAGACGATTTGTCCATTGAACGGAGTCACCTAGTGCAG	3160 fluorescence intensity (a.u.)
ATTCTTTTACCGCGTTGATGAATCGGATTCGTTCCGGTTTCGGAGTCACCTAGTGCAG	3360 fluorescence intensity (a.u.)
CGGAGACGGGAGGCGAGGCGAGCGGCGCCGCGGAACGGGACGGAGTCACCTAGTGCAG	18600 fluorescence intensity (a.u.)
ACTGTTATTCCTACAGGCCAAAGCTGACCTAACCAATTCACGGAGTCACCTAGTGCAG	46800 fluorescence intensity (a.u.)
TTAGTTCACCCATCTTGCCAATGCTGTCATCGCCACAGCTCGGAGTCACCTAGTGCAG	3310 fluorescence intensity (a.u.)
ACGGTAGGAGCTGCAGCGGTCGGGGTGGGAGCAGGGGTCGCGGAGTCACCTAGTGCAG	3440 fluorescence intensity (a.u.)
